Screening results as filed in PubChem.
FadD28 FP inh: blocks FadD28 binding to the bisubstrate probe | fluorescence polarization | inhibition, % at 12.5 µM | 360,000 tested, 0.22% active | AID 588549; in the data active = inhibition above about 8.5%, passing the limit was not always enough; inconclusive = no clear call, values can overlap the other calls
Yp Topo-I inh: inhibitors of Yersinia pestis topoisomerase I; AID 504884; activity, % at 10 µM; 360,000 tested, 0.064% active; Y. pestis Topo-I cleavage product accumulation, plate reader; in the data active = activity above about 50%, passing the limit was not always enough; inconclusive = no clear call, values can overlap the other calls
TcdB inh: blocks C. difficile toxin B glycohydrolase activity. P18177. TcdB glycohydrolase enzymatic assay, plate reader. inhibition, % at 9.99 µM. 350,000 tested, 0.24% active; in the data active = inhibition above about 10%
BioA inh: BioA (M. tuberculosis) enzyme inhibition; AID 602481; 360,000 tested, 0.096% active; purified M. tuberculosis BioA enzyme, plate reader; inhibition, % at 9.99 µM; in the data active = inhibition above about 40%; inconclusive = no clear call, values can overlap the other calls
Large screens that a line does not name were inactive. This is a sample that favours compounds with a hit; in the whole collection about 0.47% have one here.

CC(=O)C[C@H]1c2ccccc2S(=O)(=O)N1C1CCCCC1	TcdB inh 14.4
CC(C)NC(=O)CSc1nccc(-c2cccs2)n1	none (no result: BioA inh)
CCOc1ccc(S(=O)(=O)Nc2cccc(C(=O)NCCCN3CCOCC3)c2)cc1	none
CC(C)(Oc1ccc(Cl)cc1)C(=O)NC1CC1	TcdB inh 11
CN(C)c1ccc(/C=C2\C(=O)NC(=O)N(Cc3ccc(F)cc3)C2=O)cc1	none
O=C(C[C@@H]1CC[C@@H]2[C@H](COC[C@H](O)CN2C(=O)c2ccccn2)O1)NC1CCC1	TcdB inh 12.3 (no result: FadD28 FP inh, Yp Topo-I inh)
CCn1c(=O)n(C)c2c(=O)n(C)c(=O)n(C)c21	none
CCCc1c(O)nc(SCCN(CC)CC)[nH]c1=O	none (no result: TcdB inh, BioA inh)
COc1ccc(C(=O)N2CCOCC2)cc1S(=O)(=O)N1CCCc2ccccc21	TcdB inh 12 (no result: BioA inh)
Cc1cccc(NC(=O)NCc2ccc3[nH]c(C)cc3c2)c1	none
S=c1[nH]c2ccccc2n1Cc1ccccc1	none
COc1ccc2c(c1)OC[C@H]1[C@H]2N2C(=O)c3ccccc3NC(=O)[C@@]2(C)[C@H]1c1ccccc1	none
N#C/C(=C/c1ccco1)C(N)=S	FadD28 FP inh 15 (no result: BioA inh)
O=S(=O)(c1ccc(Nc2ccc(-c3ccc4c(c3)OCCO4)nn2)cc1)N1CCCC1	FadD28 FP inh 11.4
CC(C)[C@H](NC(=O)c1ccco1)C(=O)NCc1ccccc1	none
C[N+]1(CCCCSc2ccc(O)cc2)CCCCC1	TcdB inh 22
CCOCCCNC(=O)c1cc2c(s1)-c1ccccc1SC2	none
Cc1cccc(OCC(=O)Nc2ccccc2N2CCCC2)c1C	none
Oc1ccc(Cc2ccccc2Cl)c(O)c1	TcdB inh 13
O=C(N/N=C/c1ccc2c(c1)OCO2)c1ccc(NS(=O)(=O)c2cccs2)cc1	none (no result: BioA inh)
COC(=O)c1sc2nc(SCc3ccccc3C)n(N)c(=O)c2c1C	TcdB inh 16 (no result: BioA inh)
COc1cc(/C=C2\SC(=S)N(NC(=O)c3ccncc3)C2=O)ccc1O	none (no result: BioA inh)
CCCCCCC(O)(c1ccc(OC)cc1)C(CN1CCOCC1)c1ccccc1 (configuration not stated)	none
CC(C)(C)c1csc(NC(=O)Cn2c(=O)oc3ccccc32)n1	FadD28 FP inh 11 (no result: TcdB inh)
O=C(CC(=O)N/N=C/c1ccc(O)cc1)N/N=C/c1ccc(O)cc1	TcdB inh 24
CCOC(=O)N(C)C[C@H]1OCc2ccccc2-c2c(n(C)c3ccccc23)C(=O)N([C@H](C)CO)C[C@@H]1C	none (no result: FadD28 FP inh, Yp Topo-I inh)
CC(=O)Nc1ccc(-c2ccc(NC(C)=O)c(O)c2)cc1O	none
COc1ccc(NC(=O)CN2C(=O)NC(C)(c3ccc(C)cc3)C2=O)c([N+](=O)[O-])c1 (configuration not stated)	none
CC(=O)c1cccc(NC(=O)NC2CCCCC2)c1	none
Cc1nn(-c2ccccc2Cl)c(Cl)c1/C=N/Nc1cccc(C(=O)O)c1	FadD28 FP inh 16 (no result: TcdB inh, BioA inh)
Cc1cc2cc(CNC(=O)Nc3ccc(Cl)c(Cl)c3)ccc2n1C	FadD28 FP inh 13
COc1ccc(NC(=O)Nc2nc(C)cc(C)n2)c(OC)c1	TcdB inh 11
COc1cc2cc3c(N)c(C(=O)NCc4ccco4)sc3nc2cc1OC	none (no result: TcdB inh)
Oc1ccc(Cc2ccc(Cl)cc2)c(O)c1	TcdB inh 10
O=C(CN1C(=O)c2ccccc2C1=O)N(CCO)Cc1ccccc1	FadD28 FP inh 22
O=C(CSc1nnc(SCc2ccc(Cl)cc2)s1)N/N=C/c1ccc(Cl)cc1Cl	none (no result: BioA inh)
COc1ccc(C(=O)CSc2nc(-c3ccccn3)nc(C)c2Cl)cc1	none
Cc1nn(-c2cccc(C(F)(F)F)c2)c(Cl)c1/C=N/Nc1cccc(C(=O)O)c1	FadD28 FP inh inconclusive (no result: BioA inh)
O=C(Cc1ccccc1)N1C[C@H]2[C@@H](c3ccccc31)[C@H](CO)N2C(=O)Cc1ccccc1	none (no result: FadD28 FP inh, Yp Topo-I inh)
CNC(=O)C[C@H]1CC[C@@H]2[C@@H](COc3ccc(NC(=O)c4cccc(OC)c4)cc3C(=O)N2C)O1	TcdB inh 12 (no result: FadD28 FP inh, Yp Topo-I inh)
CCOC(=O)c1c(C)oc2ccc(OS(C)(=O)=O)cc12	none (no result: BioA inh)
COc1ccc(C(=O)N/N=C/c2c[nH]c3ccccc23)cc1	none
COc1cc(OC)c(-c2c3cc(O)c(=O)cc-3oc3cc(O)c(O)cc23)cc1OC	FadD28 FP inh 39 (no result: BioA inh)
Cc1nn(CCOc2ccccc2)c(=O)n1-c1ccc(Cl)cc1	TcdB inh 15
COc1ccc(OC)c2c(C)cc(N3CCN(C(=O)c4ccc(Cl)cc4)CC3)nc12	none (no result: TcdB inh)
CCN(CC)C(=O)Cn1cc(/C=C2\C(=O)NC(=O)N(c3ccccc3F)C2=O)c2ccccc21	none
CC(=O)Nc1ccccc1O	TcdB inh 20
OC(CCCN1CCCCC1)(c1ccccc1)c1ccccc1	none
Cc1ccc(CNC(=O)Nc2cccc(C)c2)cc1	TcdB inh 10.7 (no result: BioA inh)
Cn1c(SCC(=O)NCc2cccs2)nnc1-c1ccncc1	Yp Topo-I inh 55.6 (no result: TcdB inh)
Cc1ccn(CCC(=O)NC2CC(C)(C)Cc3c2cnn3-c2ccccc2C)n1 (configuration not stated)	TcdB inh 10.1
CC(=O)c1ccc(C(=O)N(C)C2CCCN(Cc3ccccc3F)C2)s1 (configuration not stated)	BioA inh 75
O=S(=O)(O)c1cc(Cl)cc(N=Nc2ccc(O)cc2O)c1O	FadD28 FP inh 34 (no result: BioA inh)
COCCCn1c(-c2ccc(OC)cc2)cc(C(=O)NC2CCCCCCC2)c1C	Yp Topo-I inh 56 (no result: BioA inh)
Clc1ccc(COC(Cn2ccnc2)c2ccc(Cl)cc2Cl)cc1 (configuration not stated)	Yp Topo-I inh 62
Cc1ccc(S(=O)(=O)N(C)c2ccccc2C(=O)Nc2c(F)cccc2F)cc1	none
COc1ccccc1N(CC(=O)NCCSc1ccccc1)S(=O)(=O)c1ccccc1	Yp Topo-I inh 57
CC(C)=CCN1CCN(CC#Cc2ccccc2)CC1CCO (configuration not stated)	none
CC(/C=C1\SC(=S)N(NS(=O)(=O)c2ccccc2)C1=O)=C\c1ccccc1	FadD28 FP inh inconclusive
COc1ccc(NC(=O)Nc2cnccn2)c(OC)c1	none
CSC(=NCc1ccc(F)cc1)NS(=O)(=O)c1cccs1	none (no result: BioA inh)
Cc1[nH]nc(-c2ccc(O)cc2O)c1Oc1ccccc1	TcdB inh 11
COc1ccc(Cn2c(/C=C/c3ccccc3)nc3ccccc32)cc1	none (no result: TcdB inh)
Brc1ccc(N/N=C(/N=Nc2nn[nH]n2)c2ccccc2)cc1	FadD28 FP inh 13 (no result: BioA inh)
CC(=O)N(C)C[C@H]1Oc2ncc(-c3ccc(C(=O)N(C)C)cc3)cc2C(=O)N([C@@H](C)CO)C[C@H]1C	none (no result: FadD28 FP inh, Yp Topo-I inh)
Cc1cc(/C=N/NC(N)=S)c(C)n1-c1ccc(Cl)c(Cl)c1	none (no result: BioA inh)
O=c1[nH][nH]c(=O)c2c1[nH]c(=S)n2Cc1ccccc1	TcdB inh 12
O=C(C(Sc1ccccc1)c1ccccc1)N1CCN(c2ccccc2F)CC1 (configuration not stated)	Yp Topo-I inh 55 (no result: TcdB inh)
COc1ccc(NC(=O)C2CC(=O)N(c3ccccc3F)C2)cc1S(=O)(=O)N1CCCCC1 (configuration not stated)	TcdB inh 13
C[C@@H]1CN([C@@H](C)CO)C(=O)c2cc(NS(=O)(=O)c3cn(C)cn3)ccc2O[C@H]1CN(C)C(=O)NC1CCCCC1	none (no result: FadD28 FP inh, Yp Topo-I inh)
O=C(O)CC(C(=O)O)N1C(=O)/C(=C/c2ccc(-c3nc4ccccc4s3)o2)SC1=S (configuration not stated)	FadD28 FP inh 29 (no result: TcdB inh)
O=C(Nc1cc(Br)ccc1O)c1cc(-c2ccc3c(c2)OCO3)on1	none
